From PubChem BioAssay AID1986 (Sanford-Burnham Center for Chemical Genomics, 2009) come the findings set out here.

About 890 (0.31%) of roughly 290,000 compounds were called active. No stated cut-off is given here; in the data, active means inhibition mostly above about 52% (no sharp cut-off); inactive means mostly below about 76%. Shown is part of a subset that was picked to be rich in actives.

The assay in a line: cell-free HIV fusion peptide-binding blockers – biochemical, uHTS, fluorescence dequenching, primary screen (AID 1986). Conditions: 30 min, stronger effect = higher value.
Where [1] appears, read: measured here: repeat confirmation average inhibition, at 18.6 µM.

On to `O=C(CNC(=O)c1ccccc1F)NC1CC1`, for which, where the note is “at 20 µM”, the inhibition was -0.1% (inactive).

As for `CCOC(=O)C(C)c1nc2ccccc2[nH]c1=O` (centres undefined), for the setting “at 20 µM”, the inhibition is -0.4% (inactive).

In the case of `Oc1sc(C=Nc2ccccc2)c2ccccc12`, the inhibition (at 20 µM) is 24.4% (inactive).

Turning to `Clc1ncc(Cn2cccn2)s1`, the inhibition (at 20 µM) is -0.3% (inactive).

`COc1ccc2c(c1)c(C(=O)N/N=C/c1cccc(Br)c1)c(C)n2C`: where the note is “at 20 µM”, the inhibition was 0.5% (inactive).

For the compound `Cc1ccc(NC(=O)c2cc(S(=O)(=O)N3CCOCC3)cn2C)cc1Cl`, the inhibition (at 20 µM) is -0.7% (inactive).

Turning to `CN1CCN(C(=O)CCN2C(=O)c3ccccc3C2=O)CC1`, the inhibition (at 20 µM) was -0.4% (inactive).

With `O=C(CCCN1C(=O)/C(=C\c2ccco2)SC1=S)Nc1ccc2ccccc2c1`, the inhibition is 65.1% (inactive) (at 20 µM) and 3% under setting [1].

Take `COc1cc(/C=C2/C(=O)NN(c3cccc(C)c3)C2=O)cc([N+](=O)[O-])c1O`: the inhibition (at 20 µM) is 30.3% (inactive).

As to `Cc1cc(/C=C2\SC(=S)N(Cc3ccco3)C2=O)c(C)n1-c1ccccc1`, the inhibition (at 20 µM) is 43.7% (inactive).

For the compound `O=C(O)CCCCCN1C(=O)/C(=C/c2ccncc2)SC1=S`, under “at 20 µM”, the inhibition is 9.2% (inactive).

For the compound `COc1cc(/C=N/NC(=O)c2cccc(S(=O)(=O)N3CCCCC3)c2)cc(Br)c1O`, the inhibition (at 20 µM) is 1.7% (inactive).

Regarding `Cn1nc(C(F)(F)F)cc1-c1ccc(S(N)(=O)=O)s1`, the inhibition (at 20 µM) was 2.8% (inactive).

Turning to `CCOC(=O)c1c(C)[nH]c(C(=O)COC(=O)CCSc2ccccc2)c1C`, the inhibition (at 20 µM) is 0.3% (inactive).

As to `O=C(Nc1nnc(-c2cccc(F)c2)s1)Nc1ccccc1F`, the inhibition (at 20 µM) is 0.6% (inactive).

For `Cc1c(C(=O)N(C)Cc2ccccc2)oc2c(Cl)cccc12`, for the setting “at 20 µM”, the inhibition was -0.6% (inactive).

With `COc1cc(/C=C2/SC(=O)NC2=O)ccc1Oc1ccc([N+](=O)[O-])cc1[N+](=O)[O-]`, the inhibition was 74.1% (inactive) (at 20 µM) and 9.9% under setting [1].

Turning to `O=C(O)CN1C(=O)/C(=C/c2ccc(SCc3ccccc3)o2)SC1=S`, the inhibition was 73.1% (active) (at 20 µM) and 105% under setting [1].

In the case of `Nc1ccc2nc(SCc3ccc([N+](=O)[O-])cc3)sc2c1`, the inhibition (at 20 µM) is 1.8% (inactive).

On to `Cc1ccc(CNc2ccc3c(c2)OCO3)cc1`, for which the inhibition (at 20 µM) was 112% (active).

For `O=C(O)c1ccc(/C=N/NC(=O)c2cc(-c3ccc4c5c(cccc35)CC4)n[nH]2)cc1`, the inhibition is 61.2% (inactive) (at 20 µM) and 7% under setting [1].

For `Cc1c(C(=O)Nc2cccnc2Cl)oc2ccccc12`, where the note is “at 20 µM”, the inhibition is -1% (inactive).

With `Cc1onc(-c2c(F)cccc2Cl)c1C(=O)OCC(=O)NC(N)=O`, where the note is “at 20 µM”, the inhibition is -0.8% (inactive).

Take `O=C(c1cc(-c2ccco2)nn1-c1cccc(Cl)c1)N1CCCCC1`: the inhibition (at 20 µM) was 15% (inactive).

On to `CCOC(=O)c1ccc(N=C2SC(C(=O)NC)CC(=O)N2Cc2ccc(F)cc2)cc1` (centres undefined), for which the inhibition (at 20 µM) is 0.9% (inactive).

For `CCN1CCN(Cc2c(O)ccc3c2O/C(=C\c2ccc(C)cc2)C3=O)CC1`, the inhibition (at 20 µM) is 40.1% (inactive).

For the compound `O=C(Nc1cccc(NC(=O)c2ccc([N+](=O)[O-])o2)c1)c1ccco1`, the inhibition (at 20 µM) was 0.6% (inactive).

For the compound `CCC1(c2ccccc2)NC(=O)N(CC(=O)Nc2ccc(S(N)(=O)=O)cc2)C1=O` (centres undefined), for the setting “at 20 µM”, the inhibition was 1.2% (inactive).

Take `CN(c1ccc(C(=O)N2CCCCC2)cc1)S(=O)(=O)c1cccs1`: for the setting “at 20 µM”, the inhibition is 0.7% (inactive).

`NC(=O)C1CCN(C(=O)CN2CCc3ccccc32)CC1`: where the note is “at 20 µM”, the inhibition was -0.5% (inactive).

For the compound `O=C(O)c1ccccc1N/N=C/c1c(Sc2nnnn2-c2ccccc2)nc2ccccn2c1=O`, the inhibition is 80.8% (active) (at 20 µM) and 54.8% under setting [1].

As for `COC(=O)c1ccc(N2NC(=O)/C(=C/c3cc(OC)c(O)c(OC)c3)C2=O)cc1`, where the note is “at 20 µM”, the inhibition is 138% (inactive).

In the case of `COc1cc(/C=C2/C(=O)NN(c3ccc(Cl)c(Cl)c3)C2=O)cc([N+](=O)[O-])c1O`, the inhibition (at 20 µM) was 50.8% (active).

With `COC(=O)c1ccc(N)cc1O`, for the setting “at 20 µM”, the inhibition is -0.9% (inactive).

In the case of `Cc1ccc2c(c1)NC(=O)c1cc([N+](=O)[O-])ccc1O2`, where the note is “at 20 µM”, the inhibition was 2.5% (inactive).

In the case of `S=C(NCc1ccccn1)Nc1ccccc1Cl`, the inhibition (at 20 µM) is 1.2% (inactive).

Turning to `Fc1ccc(CSc2ccc(-c3ccc4c(c3)OCO4)nn2)cc1`, where the note is “at 20 µM”, the inhibition was -3.7% (inactive).

Regarding `CCOC(=O)C(NC(=O)CC)(Nc1ccc(S(=O)(=O)Nc2cc(C)on2)cc1)C(F)(F)F` (centres undefined), the inhibition (at 20 µM) is 59.8% (active).

As to `Cn1c(=O)c2cc(S(=O)(=O)NCCC(=O)NC3CCCCCC3)ccc2n(C)c1=O`, where the note is “at 20 µM”, the inhibition was -0.8% (inactive).

On to `CNc1ccc(Br)cc(C(=O)/C=C/c2cccc(Cl)c2Cl)c1=O`, for which the inhibition runs as follows: (at 20 µM) 61.9% (inactive); under setting [1], 4.3%.

With `O=C1c2ccccc2C(=O)N1c1ccc(Cl)cc1`, the inhibition (at 20 µM) is -5.5% (inactive).

For the compound `c1ccc2[nH]c3cc4ncnc4cc3nc2c1`, the inhibition (at 20 µM) was 59.7% (active) and the inhibition under setting [1] amounted to 95.9%.

For `CNc1ccc(Br)cc(C(=O)/C=C/c2ccc(Cl)cc2Cl)c1=O`, the inhibition (at 20 µM) is 61.5% (active).

`Cc1cc(C2C(C#N)=C(N)SC(N)=C2C#N)c(C)s1`: the inhibition runs as follows: (at 20 µM) 51.9% (active); under setting [1], 68.2%.

On to `CCOC(=O)c1ccc(NC(=S)NCC(O)c2ccccc2)cc1` (centres undefined), for which, under “at 20 µM”, the inhibition was 8.7% (inactive).

For `Cc1ccc(CNCc2ccc3c(c2)OCO3)cc1`, the inhibition (at 20 µM) was 2.9% (inactive).

As for `CC1=C(C#N)c2nc(N)c(C#N)c(C)c2/C1=C\c1ccc(-c2ccccc2C(=O)O)o1`, the inhibition (at 20 µM) is 56.8% (active).

For the compound `COc1ccc2cc(CCNS(=O)(=O)c3c(C)cc(C)cc3C)c(=O)[nH]c2c1`, where the note is “at 20 µM”, the inhibition was -1.1% (inactive).

As for `O=S(=O)(c1ccccc1)N1CCC(Oc2ccc(-n3cnnn3)cc2)CC1`, where the note is “at 20 µM”, the inhibition was 0.5% (inactive).

In the case of `CN(C)c1cccc(C(=O)NNC(=S)NC2CC3CCC2C3)c1` (centres undefined), the inhibition (at 20 µM) was -1.9% (inactive).

As to `CN(C)CCNc1oc(-c2ccccc2F)nc1C#N`, the inhibition (at 20 µM) was 0.5% (inactive).

Turning to `COc1cc(/C=C2/C(=O)NN(c3ccc(F)cc3)C2=O)cc(Cl)c1O`, the inhibition (at 20 µM) is 39.2% (inactive).

In the case of `CCOc1ccc(C(=O)NC(=S)Nc2ccccn2)cc1[N+](=O)[O-]`, the inhibition (at 20 µM) is -0.9% (inactive).

Consider `CCOc1cc(/C=N\Nc2ccc([N+](=O)[O-])cc2)ccc1OCC(=O)Nc1ccc(C)c(C)c1`, for which the inhibition (at 20 µM) is 88.4% (active) and the inhibition under setting [1] stood at 94.3%.

As for `O=C(NC(=S)Nc1ccc(CN2CCCCC2)cc1)c1ccco1`, the inhibition (at 20 µM) was 0.8% (inactive).

Regarding `CCOC(=O)c1cc(-c2cccs2)nc2c1c(C)nn2-c1ccccn1`, under “at 20 µM”, the inhibition is -2.7% (inactive).

Turning to `CC1(C)C(=O)OC(c2cccs2)C(C)(C)C1=O` (centres undefined), the inhibition (at 20 µM) was 0.5% (inactive).

Regarding `Cc1onc(-c2ccccc2Cl)c1C(=O)N1CCCc2ccccc21`, the inhibition (at 20 µM) is -0.5% (inactive).

Consider `COc1cc(/C=C2/C(=O)NN(c3ccc(Cl)cc3)C2=O)cc(OC)c1O`, for which the inhibition is, setting by setting: (at 20 µM) 93.4% (active); under setting [1], 53.7%.

`COc1cccc(OC)c1OCCCOc1ccc([N+](=O)[O-])cc1Cl`: for the setting “at 20 µM”, the inhibition was 1.3% (inactive).

Turning to `CCOc1ccc(N2C(=O)C3Sc4[nH]c(=O)sc4C(c4ccc(OC)c(OC)c4)C3C2=O)cc1` (centres undefined), the inhibition (at 20 µM) was 15.2% (inactive).

For the compound `CCOC(=O)c1cnc2c(N=Nc3ccccc3)c(N)nn2c1N`, for the setting “at 20 µM”, the inhibition is -0.1% (inactive).

Consider `O=C(O)CCn1cc(/C=C\C(=O)c2ccc(Cl)cc2)c(-c2cccc(Br)c2)n1`, for which the inhibition (at 20 µM) is 60.3% (active).

Turning to `O=C1N/C(=N/NC(=O)c2cccc3ccccc23)S/C1=C\c1ccccc1OCc1ccccc1`, the inhibition (at 20 µM) is 80.3% (active).

For orientation: inhibition means the drop in the measured response relative to a control, in per cent.
